Several values for one entry are separate records, joined by “and”; a condition that tells them apart may be missing. Identical values can stand only once. About 2,000 (36%) of roughly 5,500 compounds were called active. Roughly 18% stayed inconclusive and do not appear here. Rule as the data show it: active = normalized growth mostly below about 0.91 (no sharp cut-off); inconclusive = no clear call, values can overlap the other calls; inactive = mostly above about 0.92. The list shows a part of the results.
Assay: chemical genetic growth profiling, strain panel (AID 1159580);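 also: tested at 20 µM; growth read once vehicle control cultures reached saturation at 30 °C; 1 = growth at the plate median or of vehicle wells; lower values mean less growth of the strain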
Settings: S. cerevisiae deletion strains, growth OD

Measured: normalized growth

Oc1cc(O)c2c(c1)O[C@H](c1ccc(O)c(O)c1)[C@H](O)C2
inactive: locus YAL021C, strain ccr4, hits give low values 1.02 | locus YAL026C, strain drs2, hits give low values 1.01 | locus YAL030W, strain snc1, hits give low values 1 | locus YBL061C, strain skt5, hits give low values 1.02 | locus YBR009C, strain hhf1, hits give low values 1.02 | locus YBR023C, strain chs3, hits give low values 1.01 | locus YBR171W, strain sec66, hits give low values 1.02 | locus YBR229C, strain ROT2, hits give low values 1 | locus YBR231C, strain swc5, hits give low values 1.02 | locus YBR279W, strain paf1, hits give low values 1.01 | locus YCL011C, strain gbp2, hits give low values 1.01 | locus YCL016C, strain dcc1, hits give low values 1 | locus YCL029C, strain bik1, hits give low values 0.976 | locus YCL061C, strain MRC1, hits give low values 1.01 | locus YCL069W, strain vba3, hits give low values 1.01 | locus YCR088W, strain abp1, hits give low values 1.01 | locus YDL005C, strain med2, hits give low values 1.01 | locus YDL035C, strain GPR1, hits give low values 1.03 | locus YDL040C, strain nat1, hits give low values 0.998 | locus YDL074C, strain BRE1, hits give low values 1 | locus YDL101C, strain DUN1, hits give low values 1 | locus YDL185W, strain tfp1, hits give low values 0.953 | locus YDL192W, strain arf1, hits give low values 0.992 | locus YDR001C, strain nth1, hits give low values 1 | locus YDR069C, strain doa4, hits give low values 1 | locus YDR101C, strain arx1, hits give low values 0.986 | locus YDR137W, strain rgp1, hits give low values 1.02 | locus YDR150W, strain NUM1, hits give low values 0.984 | locus YDR159W, strain sac3, hits give low values 1.06 | locus YDR162C, strain NBP2, hits give low values 1.03 | locus YDR195W, strain ref2 0.968 | locus YDR297W, strain sur2, hits give low values 1.01 | locus YDR318W, strain mcm21, hits give low values 0.995 | locus YDR334W, strain swr1, hits give low values 1.01 | locus YDR335W, strain msn5, hits give low values 0.994 | locus YDR388W, hits give low values 0.995 | locus YDR392W, strain spt3, hits give low values 1.01 | locus YDR502C, strain sam2, hits give low values 1.01 | locus YEL003W, strain gim4, hits give low values 1.01 | locus YEL037C, strain rad23, hits give low values 1.02 | locus YEL061C, strain CIN8 (second series), hits give low values 1 | locus YEL061C, strain CIN8, hits give low values 0.994 | locus YER015W, strain faa2, hits give low values 1 | locus YER016W, strain bim1, hits give low values 1.01 | locus YER110C, hits give low values 0.969 | locus YER111C, strain swi4, hits give low values 1 | locus YER155C, strain BEM2 (second series), hits give low values 1.02 | locus YER155C, strain BEM2, hits give low values 1 | locus YER167W, strain BCK2, hits give low values 1.02 | locus YFR010W, strain ubp6, hits give low values 1.01 | locus YGL078C, strain dbp3, hits give low values 0.997 | locus YGL086W, strain mad1, hits give low values 0.994 | locus YGL167C, strain pmr1, hits give low values 1.01 | locus YGL173C, strain kem1, hits give low values 1.01 | locus YGL227W, strain vid30, hits give low values 1.01 | locus YGL240W, strain doc1, hits give low values 1.04 | locus YGL248W, strain PDE1, hits give low values 1 | locus YGL253W, strain hxk2, hits give low values 1.02 | locus YGR135W, strain pre9, hits give low values 1.01 | locus YGR252W, strain gcn5, hits give low values 1.13 | locus YHR013C, strain ard1, hits give low values 0.995 | locus YHR027C, strain rpn1, hits give low values 1.01 | locus YHR030C, strain SLT2, hits give low values 1 and 0.992 | locus YHR079C, strain IRE1 (second series), hits give low values 0.975 | locus YHR079C, strain IRE1, hits give low values 0.992 | locus YHR094C, strain hxt1, hits give low values 0.992 | locus YHR129C, strain ARP1, hits give low values 1 | locus YHR142W, strain chs7, hits give low values 1.02 | locus YHR200W, strain rpn10, hits give low values 0.983 | locus YIL066C, strain RNR3, hits give low values 1.01 | locus YIL073C, strain SPO22, hits give low values 0.997 | locus YIL125W, strain kgd1, hits give low values 0.996 | locus YIR030C, strain dcg1, hits give low values 0.986 | locus YJL092W, strain hpr5, hits give low values 1.02 | locus YJL095W, strain BCK1 (second series), hits give low values 1.01 | locus YJL095W, strain BCK1, hits give low values 0.984 and 1 | locus YJL115W, strain asf1, hits give low values 1 | locus YJL129C, strain trk1, hits give low values 1.02 | locus YJL134W, strain LCB3, hits give low values 0.991 | locus YJL154C, strain vps35, hits give low values 1.01 | locus YJL164C, strain tpk1, hits give low values 1 | locus YJL166W, strain qcr8, hits give low values 1.02 | locus YJL168C, strain set2, hits give low values 0.98 | locus YJL187C, strain SWE1 (second series), hits give low values 0.994 | locus YJL187C, strain SWE1, hits give low values 1
active: locus YBR021W, strain FUR4, hits give low values 1.21 [resistant]

From PubChem BioAssay AID1159580 (chemical genetic matrix, 2015)
